From PubChem BioAssay (NCI)
This is part of a sample that, as a whole, favours compounds with a hit. Of some 83,000 tested, about 20% had one in any assay.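 48-hour exposure, single concentration, 96-well plates; percent growth endpoint where 0 means no net growth. Active: below 10.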 Unmarked numbers belong to inactive results. Active and inactive are the calls of the source.

Columns and labels:
Assay in all cases: NCI-60 one-dose screen, 48 h (100 = growth as untreated, 0 = no growth, -100 = all killed)
Details in all cases: 10 µM unless noted
HCT-15 colon = system: HCT-15 colon
HT29 colon = system: HT29 colon
SNB-75 CNS = system: SNB-75 CNS
SNB-19 CNS = system: SNB-19 CNS
U251 CNS = system: U251 CNS
PC-3 prostate = system: PC-3 prostate
SK-MEL-5 melanoma = system: SK-MEL-5 melanoma
UACC-62 melanoma = system: UACC-62 melanoma
SK-MEL-28 melanoma = system: SK-MEL-28 melanoma
LOX IMVI melanoma = system: LOX IMVI melanoma

Structure (SMILES)	growth (HCT-15 colon)	growth (HT29 colon)	growth (SNB-75 CNS)	growth (SNB-19 CNS)	growth (U251 CNS)	growth (PC-3 prostate)	growth (SK-MEL-5 melanoma)	growth (UACC-62 melanoma)	growth (SK-MEL-28 melanoma)	growth (LOX IMVI melanoma)
C#CCNC(=O)[C@]1(C)CC[C@]2(C)CC[C@@H]3C(=CC[C@H]4[C@@]3(C)CC[C@H]3C(C)(C)C(=O)CC[C@]43C)[C@@H]2C1	98%	93.1%	102%	102%	99.1%	64.6%	93.3%	83.2%	102%	
C/C(=N\NC(=O)CSc1nc2ccccc2c(=O)n1Cc1ccc(S(N)(=O)=O)cc1)c1ccc(F)cc1	96.9%	94.7%	98.5%	102%	103%	102%	105%		117%	97.6%
Cc1c(C(=O)NCCC(=O)NO)sc2ncnc(Nc3ccc(NC(=O)Nc4cccc(C(F)(F)F)c4)cc3)c12	101%	110%	78.8%	93.6%	80.2%	100%	97.1%	99.6%	110%	
Cn1cc(-c2csc(-c3c[nH]c4ccccc34)n2)c2ccnc(Cl)c21	-8.86% (active)	27.9%	77.7%	94%	48.6%	56%	50%	84.9%	85.1%	
O=C(CCN1CCCC1)Nc1ccc2c(NCCCc3ccccc3)c3ccccc3nc2c1	36.3%	3.74% (active)	23%	24.6%	-58.9% (active)	-0.52% (active)	67.4%		66.1%	-87% (active)
CCN(CC)c1ccc(/C=N/NC(=O)CSc2nc3ccccc3c(=O)n2CCc2ccc(S(N)(=O)=O)cc2)c(O)c1	25.9%	42.4%	59.2%	53.9%	31.7%	45%	29.4%		47.9%	11.5%
N#Cc1cc(-c2nc3ccccc3s2)c(=O)n(NS(=O)(=O)c2ccccc2)c1N	108%	107%	73.1%	103%	102%	102%	101%	97.1%	121%	
CCOC(=O)c1nc2c3ccccc3ccn2c1C(=O)OCC	99.7%	105%	36.8%	89.2%	105%	110%	98.2%		113%	98.6%
COc1cccc(-c2ccc3c(c2)NC(=O)/C3=C\c2ccc[nH]2)c1	20.7%	23.6%	44%	81.6%	83.5%	70.1%	11%	44.3%	70.7%	
O=C1Nc2cc(-c3ccc(NC(=O)C4CC4)cc3)ccc2/C1=C/c1ccc[nH]1	94.7%	101%	94.5%	94.7%	84%	104%	98.6%	110%	119%	
O=C(/C(=C\c1ccc([N+](=O)[O-])cc1)S(=O)Cc1ccc(F)cc1)c1ccc(F)cc1 (centres undefined)	2.57% (active)	-55% (active)	72.1%	41%	10.3%	7.46% (active)	76.7%	-22.4% (active)	23.2%	
CC(Oc1ccc(C(=O)O)cc1C(F)(F)F)c1ccc(Oc2ccccc2)cn1 (centres undefined)	80.6%	121%	90.1%	96.7%	94.4%	108%	98.7%	91.8%	95.1%	
Cc1ccccc1NS(=O)(=O)c1cccc(C(=O)Nc2ccc(Br)cc2)c1	37.3% [25 µM]	47.8% [25 µM]	53.7% [25 µM]	42.9% [25 µM]	53% [25 µM]	27.3% [25 µM]	-38.9% [25 µM] (active)		60% [25 µM]	39.2% [25 µM]
N#C/C(=C\c1c(-c2ccccc2)[nH]c2ccccc12)C(=O)c1ccc(Cl)cc1	31.1%	17.3%	-4.21% (active)	55.3%	18.6%	32.9%	1.79% (active)	28.6%	50.9%	
C[C@H]1[C@H](C)CC[C@]2(C(=O)NCC#CCN3CCN(C)CC3)CC[C@]3(C)C(=CC[C@@H]4[C@@]5(C)Cc6c([nH]c7ccccc67)C(C)(C)[C@@H]5CC[C@]43C)[C@H]12	47%	19.3%	90.1%	83.2%	64.3%	69.8%	88.5%		82.3%	70.9%
Cc1ccc(/C=C(/C#N)n2nnc3cccc(F)c32)cc1	5.46% (active)	9.94% (active)	-35.7% (active)	16.2%	13.9%	20.8%	-55.2% (active)		52.4%	-14.7% (active)
CCCCN1C=CCN(CCCC)C1	90.2%	49.2%	66.8%	31.1%	22.4%	32.4%	-6.08% (active)		40%	68.8%
O=C(/C=C(/C=C/c1coc2ccccc12)OB(F)F)/C=C/c1coc2ccccc12	95.1%	100%	98%	89.1%	84.6%	86.2%	105%	88.9%	101%	
N#C/C(=C\c1ccc(C(F)(F)F)cc1)c1cc2ccccc2[nH]1	92.5%	99.7%	89%	102%	105%		95.6%	95.1%	102%	
COc1ccc2[nH]c(=O)c(CN3CCN(c4nccc(-c5ccc(Cl)cc5)n4)CC3)cc2c1	91.8%	78.2%	99.9%	78.8%	81.2%		94.6%	94.4%	95.8%	99.6%
O=C(Nc1ccccc1)Nc1ccc2cc3ccc(NC(=O)Nc4ccccc4)cc3nc2c1	93.9%	4.81% (active)	-0.331% (active)	-27.5% (active)	-39.3% (active)		83%	18.7%	-13.4% (active)	-52.8% (active)
COc1c(Cl)c2c(c(OC)c1OC)-c1ccc(SC)c(=O)cc1[C@@H](NC(=O)OCC(F)(F)F)CC2	9.54% (active)	13.5%	37.4%	29.4%	20.6%		-7.65% (active)	34.4%	63%	15.1%
CC(=O)Oc1ccc(/C=N/NC(N)=S)nc1	92%	94.6%	8.77% (active)	102%	51.7%		14.6%		65.7%	47.7%
CC(=O)Nc1cccc(-c2ccc3c(c2)NC(=O)/C3=C\c2ccc[nH]2)c1	27.2%	25.6%	53.3%	69.1%	45.6%		61.1%	48.5%	68.3%	35.9%
Cn1cc(-c2nc(-c3c[nH]c4c(Cl)nccc34)cs2)c2cc(Br)ccc21	66.5%	74.9%	94%	97.6%	77.9%		88%	80.3%	88.9%	73.4%
O=C(C[n+]1cccc2ccccc21)c1ccc(O)c(O)c1	20.8%	40.7%	66%	74.5%	91.1%	69.9%		69.7%	84.7%	28.3%
c1ccc(Cn2cnc3ccc(-c4nc(-c5ccc6c(c5)ncn6C5CCCCC5)cn5ccnc45)cc32)cc1	-9.03% (active)	-48.7% (active)	-67.4% (active)	19.6%	-22.8% (active)		-84% (active)	-31.2% (active)	0.441% (active)	-87% (active)
CCCCCN1C=C/C(=C\C(=O)n2ccc3ccccc32)c2ccccc21	98.4%	80.6%	90.9%	106%	91.1%		97.3%	67%		92%
